Screen size: about 39,000 compounds; about 500 (1.3%) were called active. The entries come from a sample that favours actives as a whole.
Test system: S. aureus RN4220
Assay: growth inhibition call (relative growth <= 0.2)
Conditions: 50 µM

Growth inhibition call, active:
CCC(C)CCCCC(=O)NC(CCN)C(=O)NC(C(=O)NC(CCN)C(=O)NC1CCNC(=O)C(C(C)O)NC(=O)C(CCN)NC(=O)C(CCN)NC(=O)C(CC(C)C)NC(=O)C(Cc2ccccc2)NC(=O)C(CCN)NC1=O)C(C)O.O=S(=O)(O)O (stereo not drawn)
S=c1ccss1
Cc1cccnc1[C@H](c1ccc(F)cc1)N(C)C(=O)C1CCN(CCOc2ccc(Cl)cc2Cl)CC1
Cc1c2c(nn1C)CSCc1cc(n(C)n1)CSc1cc(c3ccccc3c1)OCCCc1c(C(=O)O)n(C)c3c-2c(Cl)ccc13
Cc1cccc2c3c(ccc12)C1=C(C(=O)C3=O)C(C)CO1 (stereo not drawn)
Cc1onc(-c2c(Cl)cccc2Cl)c1C(=O)NC1C(=O)N2C1SC(C)(C)C2C(=O)[O-].[Na+] (stereo not drawn)
C[C@H]1c2cccc(O)c2C(=O)C2=C(O)[C@]3(O)C(=O)[C@@H](C(N)=O)C(=O)[C@@H](N(C)C)[C@@H]3[C@@H](O)[C@@H]21
Cc1ccccc1-c1cc(N2CCN(C)CC2)ncc1N(C)C(=O)C(C)(C)c1cc(C(F)(F)F)cc(C(F)(F)F)c1
C[C@H](CO)N1C[C@H](C)[C@H](CN(C)C(=O)Nc2ccc(F)cc2)Oc2c(NC(=O)Nc3ccc(C(F)(F)F)cc3)cccc2C1=O
CS(=O)(=O)O.CSc1ccc2c(c1)C(N1CCN(C)CC1)Cc1ccccc1S2 (stereo not drawn)
CC(=O)O[C@@H]1CC[C@@]2(C)[C@@H](CC[C@]3(C)[C@@H]2C(=O)C=C2[C@@H]4[C@@H](C)[C@H](C)CC[C@]4(C)CC[C@]23C)[C@@]1(C)C(=O)O
NC[C@H]1O[C@H](O[C@H]2[C@H](O)[C@@H](O[C@H]3O[C@H](CO)[C@@H](O)[C@H](N)[C@H]3O)[C@H](N)C[C@@H]2N)[C@H](N)C[C@@H]1O

Growth inhibition call, inactive:
CC(Cc1cccc(C(F)(F)F)c1)NCCOC(=O)c1ccccc1.Cl (stereo not drawn)
O=C(C[C@@H]1CC[C@@H]2[C@H](COC[C@H](O)CN2C(=O)Nc2ccc(Cl)cc2)O1)NCCc1ccncc1
C[C@@H]1CN([C@@H](C)CO)C(=O)c2cccc(NC(=O)Nc3ccc(C(F)(F)F)cc3)c2O[C@H]1CN(C)C(=O)NC1CCCCC1
COc1ccc(C2=N[C@H](c3ccc(Cl)cc3)[C@H](c3ccc(Cl)cc3)N2C(=O)N2CCNC(=O)C2)c(OC(C)C)c1
O=C1NCc2ccccc21
O=C(C[C@@H]1CC[C@H]2[C@@H](COC[C@H](O)CN2S(=O)(=O)c2ccccc2)O1)N1CCOCC1
C[C@H]1CN([C@@H](C)CO)C(=O)Cc2cc(NS(=O)(=O)c3ccc(Cl)cc3)ccc2O[C@@H]1CN(C)S(=O)(=O)c1cn(C)cn1
O=C(C[C@@H]1CC[C@H]2[C@@H](COC[C@H](O)CN2C(=O)Nc2ccc(Cl)cc2)O1)NCCc1ccncc1
CCC[C@H]1CN(S(=O)(=O)c2c(C)cc(C)c3nonc23)C[C@@H]1N
C[C@@H]1CN([C@H](C)CO)S(=O)(=O)c2ccc(C#Cc3ccc(F)cc3)cc2O[C@H]1CN(C)C(=O)CN(C)C
C[C@@H]1CN([C@H](C)CO)C(=O)Cc2cc(NC(=O)CCCCCC(=O)Nc3ccccc3N)ccc2O[C@H]1CN(C)C(=O)Nc1ccc(F)cc1
C[C@H](CO)N1C[C@H](C)[C@@H](CN(C)Cc2ccc(C(F)(F)F)cc2)OCCCC[C@H](C)Oc2ccc(NS(=O)(=O)c3cn(C)cn3)cc2C1=O
COc1ccc(-c2ccc3c(c2)O[C@H](CN(C)CC2CCOCC2)[C@@H](C)CN([C@H](C)CO)S3(=O)=O)cc1
C[C@@H]1CN([C@H](C)CO)C(=O)c2cc(NS(=O)(=O)c3cn(C)cn3)ccc2O[C@@H](C)CCCCO[C@H]1CN(C)C(=O)Nc1ccc(C(F)(F)F)cc1
Cc1ccc(S(=O)(=O)N(C)C[C@@H]2Oc3ccc(N(C)C)cc3CC(=O)N([C@@H](C)CO)C[C@@H]2C)cc1
Cc1noc(C)c1NC(=O)Nc1ccc2c(c1)CC(=O)N([C@@H](C)CO)C[C@@H](C)[C@@H](CN(C)S(C)(=O)=O)O2
CCCC#Cc1ccc2c(c1)O[C@@H](CN(C)C(=O)c1cnccn1)[C@@H](C)CN([C@@H](C)CO)S2(=O)=O
CC1CC2C(C(O)CC3(C)C2CCC3(O)C(=O)COC(=O)CCC(=O)[O-])C2(C)C=CC(=O)C=C12.[Na+] (stereo not drawn)
O=C(CCCCCNC(=O)OCc1ccc(CO[C@H]2C[C@@H](C3CCCCC3)C=C(C(=O)N3CCN(Cc4ccc5c(c4)OCO5)CC3)O2)cc1)NO
CO[C@H]1O[C@H](COC(=O)NCCCCCC(=O)NO)[C@@H](OC(=O)Nc2ccccc2)[C@@H]2OC(=O)[C@H](Cc3cccc(Br)c3)C/C=C/C[C@@H](Cc3cccc(Br)c3)C(=O)O[C@@H]12
C[C@H](CO)N1C[C@H](C)[C@H](CN(C)C(=O)Nc2ccc3c(c2)OCO3)Oc2ncc(-c3cncnc3)cc2C1=O
C[C@H]1CCCCO[C@H](CN(C)S(=O)(=O)c2ccc(F)cc2)[C@@H](C)CN([C@@H](C)CO)C(=O)c2cc(NS(C)(=O)=O)ccc2O1
C[C@@H]1CN([C@@H](C)CO)C(=O)c2cc(NC(=O)NC3CCCCC3)ccc2O[C@@H](C)CCCCO[C@H]1CN(C)S(=O)(=O)c1ccc(F)cc1
NC(=O)[C@H]1[C@@H]2C(=O)O[C@@H](c3ccccc3)[C@@H](c3ccccc3)N2[C@@H](c2ccccc2OCCO)[C@]12C(=O)Nc1ccc(C#CC3=CCCCC3)cc12
C[C@@H]1CN([C@@H](C)CO)C(=O)c2cc(NC(=O)Nc3ccc(C(F)(F)F)cc3)ccc2O[C@@H]1CN(C)Cc1ccc2c(c1)OCO2
O=C1CCOC1
O=C(N/N=C/c1ccc(CO)o1)c1ccccn1
CC(C)[C@@H](N)c1nc2c([nH]1)CCCC2
CC1(C)SC2C(NC(=O)C(N)c3ccccc3)C(=O)N2C1C(=O)[O-].[Na+] (stereo not drawn)
Cc1noc(C)c1S(=O)(=O)Nc1cccc2c1O[C@@H](CN(C)S(=O)(=O)c1ccccc1)[C@@H](C)CN([C@H](C)CO)C2=O
Cc1ccc(S(=O)(=O)Nc2ccc3c(c2)CC(=O)N([C@@H](C)CO)C[C@@H](C)[C@@H](CN(C)C(=O)Nc2ccc(C(F)(F)F)cc2)O3)cc1
C[C@@H]1CCCCO[C@H](CN(C)C(=O)Nc2ccc(C(F)(F)F)cc2)[C@H](C)CN([C@@H](C)CO)C(=O)c2cc(NC(=O)Nc3ccc(C(F)(F)F)cc3)ccc2O1
CC1=C(C(=O)O)N2C(=O)[C@@H](NC(=O)[C@H](N)C3=CCC=CC3)[C@H]2SC1
C/C(=C\C(=O)OCCCCCCCCC(=O)O)C[C@@H]1OC[C@H](C[C@@H]2O[C@H]2[C@@H](C)[C@H](C)O)[C@@H](O)[C@H]1O
CCC(=O)O[C@H]1[C@H](O[C@@H]2[C@@H](C)[C@H](O[C@H]3C[C@@](C)(OC)[C@@H](O)[C@H](C)O3)[C@@H](C)C(=O)O[C@H](CC)[C@@](C)(O)[C@H](O)[C@@H](C)C(=O)[C@H](C)C[C@@]2(C)O)O[C@H](C)C[C@@H]1N(C)C
NC[C@H]1O[C@H](O[C@H]2[C@@H](O[C@@H]3O[C@H](CO)[C@@H](O)[C@H]3O)[C@@H](O)[C@H](N)C[C@@H]2N)[C@H](N)[C@@H](O)[C@@H]1O

Source: the antibiotic and cytotoxicity screens of Wong et al. (2023)
